This is an account of results in PubChem BioAssay AID1851 (National Center for Advancing Translational Sciences (NCATS), 2009).

Where “and” joins values, the source holds several entries; their conditions need not be identical. Equal entries are not always repeated. Among all 16,000 compounds or so, about 2,600 (16%) were called active. About 20% were inconclusive and are not listed. Calls follow the shape of the dose curve; as a rule, active = well fitted curve in the direction sought with a large enough effect; inconclusive = small, poorly fitted or top-dose-only effect, or effect the other way; inactive = no such curve, though single readings can be large or run the other way. These entries were drawn from the full list. More than one record can exist for a structure, and the calls need not agree.

One may read the AC50 as the concentration at which the activity in the assay is half-maximal.
% is scaled to controls: 0 for no effect and ±100 for the full control effect.

Sequence of Cytochrome P450 2D6 (Homo sapiens) (P10635 whole entry, looked up): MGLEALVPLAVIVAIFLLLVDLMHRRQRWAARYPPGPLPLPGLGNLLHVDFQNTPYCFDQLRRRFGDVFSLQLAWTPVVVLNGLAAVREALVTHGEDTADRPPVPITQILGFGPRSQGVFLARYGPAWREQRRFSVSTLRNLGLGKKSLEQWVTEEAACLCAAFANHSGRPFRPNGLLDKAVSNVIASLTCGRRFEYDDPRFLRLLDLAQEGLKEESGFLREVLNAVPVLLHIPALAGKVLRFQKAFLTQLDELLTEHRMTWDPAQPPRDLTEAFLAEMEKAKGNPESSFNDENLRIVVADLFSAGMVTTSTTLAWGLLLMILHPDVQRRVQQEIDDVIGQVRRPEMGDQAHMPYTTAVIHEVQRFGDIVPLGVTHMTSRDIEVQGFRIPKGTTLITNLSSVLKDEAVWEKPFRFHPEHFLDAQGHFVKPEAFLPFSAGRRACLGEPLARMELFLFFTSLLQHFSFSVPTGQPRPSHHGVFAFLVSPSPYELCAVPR

This test has as its target Cytochrome P450 2D6 (Homo sapiens) (UniProt P10635). As to the kind of experiment: Cytochrome panel assay with activity outcomes. Particulars: recombinant CYP, pro-luciferin dealkylation, luminescence, p450-cyp2d6; series mostly up to 57.1 µM; activity, negative = inhibition: at the top concentration.
As to `O=C(O)/C=C\C(=O)N1Cc2cc3ccccc3nc2C1`, the “activity, negative = inhibition” value was -1.33% [at 11.4 µM] (inactive).
Regarding `O=C(c1cc(C(F)(F)F)cc(C(F)(F)F)c1)N1CCC[C@@]2(CCN(c3ccccc3)C2)C1`, the “activity, negative = inhibition” value was 2.19% (inactive).
Consider `Cc1nc(NC(N)=S)sc1C(=O)Nc1ccccc1`, for which the “activity, negative = inhibition” value was 23.2% (inactive).
Same read-out and setting: next, `CO[C@H]1COC(=O)C/C=C\[C@@H](C)COC(=O)[C@@H](OCc2ccccc2)/C=C\[C@@H]1C`: 1.83% [at 11.4 µM] (inactive).
In the case of `Cc1cccc(CNc2nc(-c3cccc(NS(C)(=O)=O)c3)nc3ccccc23)c1`, the AC50 is 12.6 µM (active).
Regarding `Cc1noc(C)c1-c1cncnc1NCCN1CCOCC1`, the “activity, negative = inhibition” value was -18.3% (inactive).
As to `NCCCCCc1nnc(SCc2ccccc2Cl)o1`, the concentration at half-maximal activity (AC50) is 11.2 µM (active).
For `CC(=O)Nc1ccc(S(=O)(=O)NCCc2ccc(F)cc2)cc1`, the concentration at half-maximal activity (AC50) is 15.8 µM (active).
Same read-out and setting: the value for `CCCCCCCCN[C@@H](C)[C@H](O)c1ccc(SC(C)C)cc1` was 1 µM (active).
Turning to `CCCCN1C(=O)C(NC(=O)CC(C)C)(C(F)(F)F)C2=C1CC(C)(C)CC2=O` (configuration not stated), the “activity, negative = inhibition” value was -5.1% (inactive).
As for `COC(=O)[C@@]1(Cc2ccc(OC)cc2)[C@H]2c3cc(C(=O)N(C)C)[nH]c3C[C@H]2CN1C(=O)c1ccccc1`, the “activity, negative = inhibition” value was -14.8% (inactive).
For `CCOc1cc(CNc2ccc(OC)cc2)cc(Br)c1OCC(=O)NC(C)(C)C`, the “activity, negative = inhibition” value is -20.5% (inactive).
As for `COc1ccc(S(=O)(=O)N(C)CC(=O)NCc2ccco2)cc1`, the “activity, negative = inhibition” value is -21.7% (inactive).
With `C/C(Cl)=C/CSc1nnc2n(N)c(=O)c3ccccc3n12`, the “activity, negative = inhibition” value is -14.6% (inactive).
Same read-out and setting: the value for `Cc1noc(C)c1C(=O)N1CCC[C@@]2(CCN(C(=O)NC(C)C)C2)C1` was 3.36% (inactive); that for `CC1(C)OC(=O)N(Cc2ccco2)C1(C)O` (configuration not stated) was 0.289% (inactive); that for `O=C(NN=C1C2CC3CC(C2)CC1C3)c1ccncc1` was 10% (inactive).
Still for that read-out and setting: the value for `CC(C)=NOCc1cccc(-c2cc(-c3ccccc3)no2)c1` was -6.68% [at 11.4 µM] (inactive).
For the compound `Cc1c(-n2cc(C(=O)c3cc(Cl)ccc3O)cc(C#N)c2=O)c(=O)n(-c2ccccc2)n1C`, the “activity, negative = inhibition” value is -19.1% (inactive).
For the compound `C[C@@]12CC(=O)[C@@H]3[C@@H](CCC4=CC(=O)CC[C@]43C)[C@@H]1CC=C2CC(=O)O`, the activity, negative = inhibition is 17.8% [at 11.4 µM] (inactive).
The same measure, in the same setting: the value for `Cc1ccc(C)c(NC(=O)c2ncn[nH]2)c1` was 8.78% (inactive); that for `CC(=O)NCCNc1cc(-c2ccccc2C(F)(F)F)ncn1` was -2.78% (inactive); that for `O=C(O)C1CC2(C1)CC(C(=O)O)C2` (configuration not stated) was 10.8% [at 11.4 µM] (inactive).
Turning to `CCNc1ncc2nc(CCc3ccccc3)c(=O)n(-c3ccc(OC)cc3)c2n1`, the AC50 was 0.251 µM (active).
Turning to `Cc1ccc(/C=C2\OC(=O)c3ccccc32)cc1`, the “activity, negative = inhibition” value is -8.38% (inactive).
With `COC(=O)N1CCC2(CC1)CN(C(c1ccccc1)c1ccccc1)C2`, the AC50 was 0.794 µM (active).
Take `CO[C@@]12C[C@@H](COC(=O)c3cncc(Br)c3)CN(C)[C@H]1Cc1cn(C)c3cccc2c13`: the half-maximal activity concentration (AC50) was 39.8 nM (active) and 20 nM (active).
In the case of `COc1ccc2cc3[n+](cc2c1OC)CCc1cc2c(cc1-3)OCO2`, the half-maximal activity concentration (AC50) was 2.51 µM (active).
For `N#Cc1cccc(NC(=O)N2CC[C@@]3(CCCNC3)C2)c1`, the AC50 result was “inactive”.
On the same count and under the same terms, the value for `CO[C@]1(C2=NCCN2)COc2ccccc2O1` was “inactive and 794 nM (active)”.
In the case of `COc1ccc2[nH]cc(CCNc3ccnc(-c4ccc5c(c4)OCO5)n3)c2c1`, the AC50 was 7.94 µM (active).
Consider `Fc1ccc(CSc2ncnc3sc4c(c23)CCCC4)cc1`, for which the “activity, negative = inhibition” value was -16.6% (inactive).
As for `O=C1C=C(NCCN2CCOCC2)CC(c2ccccc2)C1` (configuration not stated), the “activity, negative = inhibition” value is -11.2% (inactive).
On the same count and under the same terms, the value for `O=C(Nc1nnc(C2CC2)s1)c1ccncc1` was -18.1% (inactive); that for `CC(C)(C)N1C(=O)[C@H]2[C@@H]3[C@H](O)C=CC(=O)[C@H]3CC[C@H]2C1=O` was 7.58% [at 11.4 µM] (inactive).
Still for that read-out and setting: next, `Cc1ccc(S(=O)(=O)N[C@H]2COC(=O)C/C=C\[C@H](C)[C@@H](NS(=O)(=O)c3ccc(C)cc3)COC(=O)C/C=C\[C@@H]2C)cc1`: 8.84% [at 11.4 µM] (inactive); `O=C(O)c1ccc(CNCc2ccccc2)cc1`: 8.97% [at 11.4 µM] (inactive).
Still for that read-out and setting: next, `Cc1cc2nnc(SCC(=O)N3CCN(c4ccccc4)CC3)n2c(N)n1`: 3.62% (inactive); `O=C(Nc1ccccc1N1CCOCC1)c1ccccc1[N+](=O)[O-]`: 0.526% (inactive).
As for `NC(N)=NC(=O)Cc1c(Cl)cccc1Cl`, the concentration at half-maximal activity (AC50) result was “inactive and 126 nM (active)”.
`CN(c1ccc(C(=O)NCC2CCCO2)cc1)S(=O)(=O)c1ccccc1` (configuration not stated): the “activity, negative = inhibition” value was -3.97% (inactive).
Same read-out and setting: the value for `COc1ccc2nccc(SCC(=O)O)c2c1` was -10.3% [at 11.4 µM] (inactive).
`O=C(CO)N/N=C/c1ccccc1F`: the “activity, negative = inhibition” value is 27.7% (inactive).
Regarding `COC(=O)C/C=C\[C@@H](C)[C@@H](/C=N\O[C@@H](C)c1cn([C@H](CO)Cc2ccccc2)nn1)OC`, the activity, negative = inhibition was 15.1% [at 11.4 µM] (inactive) and 6.44% [at 11.4 µM] (inactive).
Regarding `CC(C)CN1CCCC2(CCN(S(=O)(=O)c3ccccc3)CC2)C1`, the “activity, negative = inhibition” value is -2.15% (inactive).
As for `Cc1cc(N)c2cc(NC(=O)Nc3ccc4nc(C)cc(N)c4c3)ccc2n1`, the activity, negative = inhibition is 7.45% [at 11.4 µM] (inactive).
On the same count and under the same terms, next, `COc1cc(CN2CCN(C(=O)CC(C)C)CC2)cc(OC)c1OC`: -10.3% (inactive).
